Among the data in PubChem BioAssay (NCI) are growth values, retold here.

About 83,000 compounds went through this panel and 20% of them were active in at least one assay; those are over-represented in the sample as a whole.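 Results are percent growth after 48 hours of single-concentration exposure. 100 means growth as in untreated cells, lower positive values show inhibition; negative values down to -100 show cell death.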 Values without a mark were called inactive. The source made the active and inactive calls. The calls were made as follows: active = growth percent below 10; inactive = the rest.

Test systems include NCI-H23 lung; NCI-H226 lung; NCI-H322M lung; HOP-62 NSCLC; NCI-H460 lung; NCI-H522 lung; A549/ATCC NSCLC; 786-0 renal; COLO 205 colon; DU-145 prostate; K-562 leukemia; MALME-3M melanoma; MDA-MB-231 breast; RXF 393 renal; SF-268 CNS; SF-295 CNS; SF-539 CNS; UACC-257 melanoma; M14 melanoma.
Holding throughout (assay): NCI-60 one-dose screen, 48 h (100 = growth as untreated, 0 = no growth, -100 = all killed)
Settings in all cases: 10 µM unless noted

As to `c1ccc2cc(Cn3cc[n+](Cc4ccc5ccccc5c4)c3)ccc2c1`, the growth in the assay on NCI-H23 lung was 41.6%; with NCI-H226 lung it was 52.1%; with NCI-H322M lung, 62.8%; in the assay with HOP-62 NSCLC it was 42.1%; in the assay with NCI-H460 lung it was 39.6%; in the assay with NCI-H522 lung, -11.7% (active). Moreover, the growth in the assay on A549/ATCC NSCLC was 67.6%; in the assay on 786-0 renal, 52.2%; in the assay on COLO 205 colon, -73.9% (active); in the assay with DU-145 prostate, 53.2%; with K-562 leukemia it was 22.5%; in the assay on MALME-3M melanoma, 13.8%. The growth with MDA-MB-231 breast is 18.7%; in the assay on RXF 393 renal, 35.1%; in the assay on SF-268 CNS, 32.1%; in the assay on SF-295 CNS, 70.3%; with SF-539 CNS, 50.2%; with UACC-257 melanoma, -9.54% (active). Further, the growth in the assay with M14 melanoma was 16.1%.
`Cc1c(C)c2c(c(C)c1OC(=O)CCC(=O)[O-])CCC(C)(CCCCCCCCCCC[P+](c1ccccc1)(c1ccccc1)c1ccccc1)O2` (configuration not stated): the growth in the assay on NCI-H23 lung is -16.5% (active); with NCI-H226 lung, -6.94% (active); in the assay on NCI-H322M lung it was 0.982% (active); with HOP-62 NSCLC, -67.7% (active); in the assay on NCI-H460 lung, -69% (active); in the assay on NCI-H522 lung it was -25.9% (active). For the same molecule, the growth in the assay with A549/ATCC NSCLC is -2.64% (active); in the assay on 786-0 renal it was -49.7% (active); in the assay with COLO 205 colon, -52.9% (active); with DU-145 prostate it was -54.1% (active); with K-562 leukemia it was 6.14% (active); with MALME-3M melanoma, -83.6% (active). The growth in the assay on MDA-MB-231 breast is -34.2% (active); with RXF 393 renal, -78.3% (active); in the assay with SF-268 CNS, -61.3% (active); in the assay on SF-295 CNS it was -87.4% (active); in the assay with SF-539 CNS it was -69.1% (active); in the assay on UACC-257 melanoma, -54.2% (active).
Regarding `CCOC(=O)c1c(C)nc2c(c1N)C(=O)C(=O)N2CCc1ccc(OC)c(OC)c1`, the growth was 67% in the assay on NCI-H23 lung; 74% in the assay with NCI-H226 lung; 109% with NCI-H322M lung; 58.9% with HOP-62 NSCLC; 88.2% with NCI-H460 lung; 31.9% with NCI-H522 lung. Besides, the growth in the assay with A549/ATCC NSCLC was 66%; with 786-0 renal, 82.9%; in the assay with COLO 205 colon, 99.3%; in the assay on DU-145 prostate, 89.7%; in the assay on K-562 leukemia, 25.6%; in the assay on MALME-3M melanoma it was 79.1%. Further, the growth with MDA-MB-231 breast was 80.4%; in the assay with RXF 393 renal, 83.8%; with SF-268 CNS it was 78.7%; in the assay on SF-295 CNS, 63.3%; in the assay on SF-539 CNS, 70%; in the assay with UACC-257 melanoma, 46.8%. Also, the growth in the assay with M14 melanoma is 70.6%.
In the case of `CCOC(=O)C1=C(c2ccccc2)N=C2SC=C(c3cccc([N+](=O)[O-])c3)N2C1c1ccc(O)cc1` (configuration not stated), the growth in the assay on NCI-H23 lung was 96.5%; with NCI-H226 lung, 96.8%; with NCI-H322M lung, 96.3%; with HOP-62 NSCLC it was 98.6%; in the assay with NCI-H460 lung it was 101%; in the assay on NCI-H522 lung, 93.8%. Further, the growth is 100% in the assay with A549/ATCC NSCLC; 96.5% in the assay with 786-0 renal; 116% with COLO 205 colon; 102% in the assay with DU-145 prostate; 112% in the assay with K-562 leukemia; 96.7% in the assay with MALME-3M melanoma. The growth in the assay with MDA-MB-231 breast is 93.2%; in the assay on RXF 393 renal it was 89.1%; in the assay with SF-268 CNS, 94.3%; in the assay with SF-295 CNS, 101%; in the assay with SF-539 CNS, 98.8%; with UACC-257 melanoma, 96.1%. The growth with M14 melanoma was 101%.
For the molecule `[2H]C([2H])([2H])Oc1ccc(/C=C/C(=O)/C=C(/C=C/c2ccc(OC([2H])([2H])[2H])c(OC([2H])([2H])[2H])c2OC([2H])([2H])[2H])OB(F)F)c(OC([2H])([2H])[2H])c1OC([2H])([2H])[2H]`, the growth with NCI-H23 lung is 59.5%; in the assay with NCI-H226 lung, 88.5%; in the assay with NCI-H322M lung it was 97.7%; in the assay on HOP-62 NSCLC it was 85.7%; in the assay on NCI-H460 lung, 91.7%; with NCI-H522 lung, 45.9%. The growth with A549/ATCC NSCLC was 84.2%; in the assay on 786-0 renal it was 70.9%; with COLO 205 colon it was 43.6%; with DU-145 prostate, 68.8%; in the assay on K-562 leukemia, 29.3%; in the assay on MALME-3M melanoma, 57%. Further, the growth with MDA-MB-231 breast is 75.1%; in the assay with RXF 393 renal, 83.8%; in the assay on SF-268 CNS it was 88.8%; in the assay on SF-295 CNS, 97.2%; in the assay on SF-539 CNS, 77.7%; with UACC-257 melanoma, 53.5%. Moreover, the growth in the assay with M14 melanoma is 61.2%.
For `CC1=C2[C@@H](CC1)[C@]1(C)O[C@@](C(C)C)(C[C@H]1OC(=O)CO)[C@H]2OC(=O)CCCc1ccccc1`, the growth with NCI-H23 lung was 81.4%; in the assay on NCI-H226 lung it was 61.4%; in the assay on NCI-H322M lung it was 90%; with HOP-62 NSCLC, 39.5%; in the assay with NCI-H460 lung, 68%; in the assay on NCI-H522 lung it was 45.1%. Besides, the growth is 58.4% in the assay on A549/ATCC NSCLC; 79.2% with 786-0 renal; 55.1% in the assay on COLO 205 colon; 75.8% in the assay with DU-145 prostate; 53.9% in the assay on K-562 leukemia; 57.3% in the assay with MALME-3M melanoma. In addition, the growth with MDA-MB-231 breast is 88.2%; with RXF 393 renal, 86.2%; in the assay on SF-268 CNS, 73.4%; with SF-295 CNS it was 78.5%; in the assay on SF-539 CNS, 96.6%; in the assay on UACC-257 melanoma it was 85.1%. Also, the growth with M14 melanoma was 77.5%.
With `CN1CCN(Cc2ccc(NC(=O)c3cncc(C#Cc4c(N)ncc5cc(F)ccc45)c3)cc2C(F)(F)F)CC1`, the growth with NCI-H23 lung is -39.5% (active); with NCI-H226 lung, 22.2%; with NCI-H322M lung it was 40.5%; with HOP-62 NSCLC, 45.1%; in the assay on NCI-H460 lung, -19.8% (active); with NCI-H522 lung, 34.4%. The growth with A549/ATCC NSCLC was 45%; with 786-0 renal, -94% (active); with COLO 205 colon, -20.5% (active); in the assay with DU-145 prostate, -88% (active); with K-562 leukemia, -50% (active); with MALME-3M melanoma, -75.3% (active). Besides, the growth was -90.4% (active) in the assay on MDA-MB-231 breast; -59.9% (active) in the assay with RXF 393 renal; 38.6% in the assay on SF-268 CNS; 59.5% with SF-295 CNS; 9.53% (active) with SF-539 CNS; 41.5% in the assay on UACC-257 melanoma. Also, in the assay with M14 melanoma, the growth was -75.8% (active).
